Laboratory results as given in PubChem BioAssay AID1159580 (chemical genetic matrix, 2015).
The whole screen tested about 5,500 compounds, of which about 2,000 (36%) were called active. Roughly 18% stayed inconclusive and do not appear here. Rule as the data show it: active = normalized growth mostly below about 0.91 (no sharp cut-off); inconclusive = no clear call, values can overlap the other calls; inactive = mostly above about 0.92. Some of the results follow.

Assay: chemical genetic growth profiling, strain panel (AID 1159580);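 also: tested at 20 µM; growth read once vehicle control cultures reached saturation at 30 °C; 1 = growth at the plate median or of vehicle wells; lower values mean less growth of the strain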
Settings: growth OD

Measured: normalized growth

CNC(Cc1c[nH]c2ccccc12)C(=O)O (centres undefined)
inactive: S. cerevisiae deletion strains, locus YJR066W, strain TOR1, stronger effect = lower value 0.932 | S. cerevisiae deletion strains, locus YKL009W, strain mrt4, stronger effect = lower value 0.99 | S. cerevisiae deletion strains, locus YKL068W, stronger effect = lower value 0.992 | S. cerevisiae deletion strains, locus YKL085W, strain MDH1 (second series), stronger effect = lower value 0.983 | S. cerevisiae deletion strains, locus YKL085W, strain MDH1, stronger effect = lower value 0.983 | S. cerevisiae deletion strains, locus YKL160W, strain elf1, stronger effect = lower value 0.973 | S. cerevisiae deletion strains, locus YKR001C, strain vps1, stronger effect = lower value 1 | S. cerevisiae deletion strains, locus YKR026C, strain gcn3, stronger effect = lower value 0.975 | S. cerevisiae deletion strains, locus YKR091W, strain srl3, stronger effect = lower value 0.976 | S. cerevisiae deletion strains, locus YLL001W, strain dnm1, stronger effect = lower value 0.972 | S. cerevisiae deletion strains, locus YLL026W, stronger effect = lower value 0.974 | S. cerevisiae deletion strains, locus YLL041C, strain sdh2, stronger effect = lower value 0.981 | S. cerevisiae deletion strains, locus YLR027C, strain aat2, stronger effect = lower value 0.965 | S. cerevisiae deletion strains, locus YLR039C, strain RIC1, stronger effect = lower value 1.03 | S. cerevisiae deletion strains, locus YLR058C, strain SHM2, stronger effect = lower value 0.989 | S. cerevisiae deletion strains, locus YLR102C, strain apc9, stronger effect = lower value 0.995 | S. cerevisiae deletion strains, locus YLR113W, strain HOG1, stronger effect = lower value 1.07 | S. cerevisiae deletion strains, locus YLR221C, strain rsa3, stronger effect = lower value 1.01 | S. cerevisiae deletion strains, locus YLR258W, strain gsy2, stronger effect = lower value 0.99 | S. cerevisiae deletion strains, locus YLR262C, strain YPT6 (second series), stronger effect = lower value 1.01 | S. cerevisiae deletion strains, locus YLR262C, strain YPT6, stronger effect = lower value 1.01 | S. cerevisiae deletion strains, locus YLR268W, strain sec22, stronger effect = lower value 1.03 | S. cerevisiae deletion strains, locus YLR320W, strain mms22, stronger effect = lower value 1.02 | S. cerevisiae deletion strains, locus YLR330W, strain CHS5, stronger effect = lower value 0.987 | S. cerevisiae deletion strains, locus YLR342W, strain FKS1 (second series), stronger effect = lower value 0.957 | S. cerevisiae deletion strains, locus YLR342W, strain FKS1, stronger effect = lower value 0.989 | S. cerevisiae deletion strains, locus YLR357W, strain rsc2, stronger effect = lower value 0.951 | S. cerevisiae deletion strains, locus YLR370C, strain arc18, stronger effect = lower value 0.987 | S. cerevisiae deletion strains, locus YLR371W, strain rom2, stronger effect = lower value 0.969 | S. cerevisiae deletion strains, locus YLR384C, strain iki3, stronger effect = lower value 1.01 | S. cerevisiae deletion strains, locus YLR418C, strain cdc73, stronger effect = lower value 0.983 | S. cerevisiae deletion strains, locus YML016C, strain PPZ1, stronger effect = lower value 0.984 | S. cerevisiae deletion strains, locus YML032C, strain rad52, stronger effect = lower value 0.963 | S. cerevisiae deletion strains, locus YML120C, strain ndi1, stronger effect = lower value 0.983 | S. cerevisiae deletion strains, locus YML124C, strain tub3, stronger effect = lower value 0.994 | S. cerevisiae deletion strains, locus YMR058W, strain fet3, stronger effect = lower value 0.981 | S. cerevisiae deletion strains, locus YMR078C, strain ctf18, stronger effect = lower value 0.984 | S. cerevisiae deletion strains, locus YMR125W, strain sto1, stronger effect = lower value 0.973 | S. cerevisiae deletion strains, locus YMR129W, stronger effect = lower value 0.988 | S. cerevisiae deletion strains, locus YMR205C, strain PFK2, stronger effect = lower value 0.965 | S. cerevisiae deletion strains, locus YMR223W, strain ubp8, stronger effect = lower value 0.972 | S. cerevisiae deletion strains, locus YMR231W, strain pep5, stronger effect = lower value 0.976 | S. cerevisiae deletion strains, locus YMR263W, strain SAP30, stronger effect = lower value 0.982 | S. cerevisiae deletion strains, locus YMR307W, strain GAS1, stronger effect = lower value 0.902 | S. cerevisiae deletion strains, locus YNL067W, strain RPL9B, stronger effect = lower value 0.988 | S. cerevisiae deletion strains, locus YNL071W, strain lat1, stronger effect = lower value 0.989 | S. cerevisiae deletion strains, locus YNL128W, strain TEP1, stronger effect = lower value 0.983 | S. cerevisiae deletion strains, locus YNL153C, strain GIM3, stronger effect = lower value 0.976 | S. cerevisiae deletion strains, locus YNL183C, strain NPR1, stronger effect = lower value 0.993 | S. cerevisiae deletion strains, locus YNL209W, strain ssb2, stronger effect = lower value 0.982 | S. cerevisiae deletion strains, locus YNL233W, strain BNI4, stronger effect = lower value 1 | S. cerevisiae deletion strains, locus YNL248C, strain rpa49, stronger effect = lower value 0.962 | S. cerevisiae deletion strains, locus YNL250W, strain rad50, stronger effect = lower value 0.961 | S. cerevisiae deletion strains, locus YNL271C, strain bni1, stronger effect = lower value 0.994 | S. cerevisiae deletion strains, locus YNL298W, strain CLA4, stronger effect = lower value 0.987 | S. cerevisiae deletion strains, locus YNL307C, strain MCK1, stronger effect = lower value 0.988 | S. cerevisiae deletion strains, locus YNL322C, strain KRE1 (second series), stronger effect = lower value 0.986 | S. cerevisiae deletion strains, locus YNL322C, strain KRE1, stronger effect = lower value 0.985 | S. cerevisiae deletion strains, locus YNR049C, strain mso1, stronger effect = lower value 0.978 | S. cerevisiae deletion strains, locus YNR052C, strain pop2, stronger effect = lower value 0.983 | S. cerevisiae deletion strains, locus YOL012C, strain htz1 1.5 | S. cerevisiae deletion strains, locus YOL147C, strain pex11, stronger effect = lower value 1.01 | S. cerevisiae deletion strains, locus YOR001W, strain rrp6, stronger effect = lower value 0.975 | S. cerevisiae deletion strains, locus YOR061W, strain CKA2, stronger effect = lower value 0.961 | S. cerevisiae deletion strains, locus YOR069W, strain VPS5, stronger effect = lower value 0.999 | S. cerevisiae deletion strains, locus YOR070C, strain gyp1, stronger effect = lower value 1 | S. cerevisiae deletion strains, locus YOR080W, strain dia2, stronger effect = lower value 0.99 | S. cerevisiae deletion strains, locus YOR083W, strain WHI5, stronger effect = lower value 0.975 | S. cerevisiae deletion strains, locus YOR106W, strain vam3, stronger effect = lower value 0.96 | S. cerevisiae deletion strains, locus YOR136W, strain idh2, stronger effect = lower value 0.991 | S. cerevisiae deletion strains, locus YOR144C, strain elg1, stronger effect = lower value 0.988 | S. cerevisiae deletion strains, locus YOR184W, strain ser1, stronger effect = lower value 0.985 | S. cerevisiae deletion strains, locus YOR231W, strain MKK1, stronger effect = lower value 1 | S. cerevisiae deletion strains, locus YOR265W, strain rbl2, stronger effect = lower value 0.974 | S. cerevisiae deletion strains, locus YOR270C, strain vph1, stronger effect = lower value 0.972 | S. cerevisiae deletion strains, locus YOR290C, strain snf2, stronger effect = lower value 0.934 | S. cerevisiae deletion strains, locus YOR316C, strain cot1, stronger effect = lower value 0.991 | S. cerevisiae deletion strains, locus YPL051W, strain arl3, stronger effect = lower value 0.99 | S. cerevisiae deletion strains, locus YPL055C, strain LGE1, stronger effect = lower value 0.953 | S. cerevisiae deletion strains, locus YPL078C, strain atp4, stronger effect = lower value 0.959 | S. cerevisiae deletion strains, locus YPL106C, strain sse1, stronger effect = lower value 0.985 | S. cerevisiae deletion strains, locus YPL240C, strain hsp82, stronger effect = lower value 0.989 | S. cerevisiae deletion strains, locus YPL256C, strain CLN2, stronger effect = lower value 0.978 | S. cerevisiae deletion strains, locus YPR119W, strain clb2, stronger effect = lower value 0.997 | S. cerevisiae deletion strains, locus YPR141C, strain kar3, stronger effect = lower value 0.986 | S. cerevisiae deletion strains, locus YPR163C, strain tif3, stronger effect = lower value 0.993 | S. cerevisiae deletion strains, locus YPR167C, strain met16, stronger effect = lower value 0.992 | S. cerevisiae deletion strains, strain wtn01, stronger effect = lower value 1.02 | S. cerevisiae strains, strain wild type, stronger effect = lower value 1
